# The list is not random: actives were taken first. Their share in the collection is about 10%.
# Gal4-VP16 FLuc – VP16 counterscreen qHTS for inhibitors of ROR gamma transcriptional activity; hit rate 3.5% among 310,000; Drosophila S2 Gal4-VP16 UAS-luciferase, luminescence, 20 h; AID 2546, 2010; Potency, µM (titrated, usually from 53.6 µM), inactives show top-dose activity, negative = inhibition, most hits filed as inhibitors;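 also: Gal4-VP16 expression switched on by copper sulfate through the metallothionein promoter; % is scaled to controls: 0 for no effect and ±100 for the full control effect; nearly all actives have a fitted effect of over 50% in size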
# RORg inh – qHTS for inhibitors of ROR gamma transcriptional activity; Nuclear receptor ROR-gamma (Mus musculus), P51450; Drosophila S2 Gal4-RORgamma UAS-luciferase reporter, 20 h; Potency, µM (doses to about 53.6 µM), for the others: top-dose activity change, negative = inhibition, usual class: inhibitors; hit rate 5.4% among 310,000; AID 2551, 2010; also: % is scaled to controls: 0 for no effect and ±100 for the full control effect; nearly all actives have a fitted effect of over 60% in size
# Target sequence (P51450 whole entry, looked up, the tested form may be a part): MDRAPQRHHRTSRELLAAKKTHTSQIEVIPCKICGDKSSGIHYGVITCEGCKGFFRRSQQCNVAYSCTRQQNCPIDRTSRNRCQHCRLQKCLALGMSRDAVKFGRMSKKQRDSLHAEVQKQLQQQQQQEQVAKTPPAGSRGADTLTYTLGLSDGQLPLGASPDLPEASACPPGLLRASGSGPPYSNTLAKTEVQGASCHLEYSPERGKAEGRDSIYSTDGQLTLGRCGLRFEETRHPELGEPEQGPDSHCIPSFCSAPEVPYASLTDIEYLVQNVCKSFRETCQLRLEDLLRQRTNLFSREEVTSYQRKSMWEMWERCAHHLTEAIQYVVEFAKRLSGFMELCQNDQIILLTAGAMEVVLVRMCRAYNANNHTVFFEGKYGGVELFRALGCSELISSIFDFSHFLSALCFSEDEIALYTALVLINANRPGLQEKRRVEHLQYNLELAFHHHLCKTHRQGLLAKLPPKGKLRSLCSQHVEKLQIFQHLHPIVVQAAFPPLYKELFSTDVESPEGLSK
#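 Luminescence from a UAS-regulated Photinus luciferase reporter in stably transfected Drosophila Schneider cells is measured; decreased signal marks ROR gamma inhibition. Fusion expression is induced by 700 uM copper sulfate for 20 hr.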
# MCF10A rerep – A quantitative high throughput screen for small molecules that induce DNA re-replication in MCF 10a normal breast cells. MCF 10A DNA re-replication, Hoechst nuclear intensity, 48 h. Potency, µM (titrated, usually from 46.1 µM), inactives show at the highest dose activity, positive = re-replication, hits mostly activators. hit rate 2.9% among 350,000; also: % of control where 0% means no effect; nearly all actives have a fitted effect of over 50% in size
# KB-3-1 cytotox – qHTS assay for MDR1-selective chemotherapeutics: Primary screen using the parental adenocarcinoma cell KB-3-1. hit rate 1.4% among 400,000. Potency, µM (titrated, usually from 46.1 µM), actives largely listed as cytotoxic. KB-3-1 viability, CellTiter-Glo ATP luminescence, 72 h; also: % is scaled to controls: 0 for no effect and ±100 for the full control effect; nearly all actives have a fitted effect of over 60% in size
#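 Parental KB-3-1 adenocarcinoma cells in phenol-red-free DMEM with 10% FBS were pin-treated with compounds at several concentrations, incubated 72 h at 37 °C, and viability read by CellTiter-Glo luminescence; concentration-effect curves were fitted after normalization.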
# SW480 rereplic – A quantitative high throughput screen for small molecules that induce DNA re-replication in SW480 colon adenocarcinoma cells. hit rate 1.8% among 340,000. AID 624297, 2012. Potency, µM (series often up to 46.1 µM), without a hit: top-dose re-replication activation, most hits filed as activators. SW480 DNA re-replication, Hoechst DNA content imaging, 48 h; also: % of control where 0% means no effect; nearly all actives have a fitted effect of over 55% in size
#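 Per well, 250 cells were exposed to pinned compound for 48 hr. Nuclear DNA was visualised with Hoechst (40 min, 37 C) and total object intensity recorded by fluorescence scanning.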
# KB-V1 MDR tox – qHTS assay for MDR1-selective chemotherapeutics: Primary screen using the drug-selected MDR subline cells KB-V1; KB-V1 MDR cells viability, CellTiter-Glo, 72 h; Potency, µM (highest dose often 46.1 µM), actives largely listed as cytotoxic; hit rate 3.4% among 400,000; also: % is scaled to controls: 0 for no effect and ±100 for the full control effect; nearly all actives have a fitted effect of over 60% in size
#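 Potencies derive from concentration-effect curves fitted to normalized luminescence (CellTiter-Glo) of KB-V1 cells treated for 72 h at 37 degrees C in phenol-red-free DMEM containing 10% FBS.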
# Starred values were filed as active, the others as inactive; i = inactive; ? = inconclusive; / = not tested or not shown; [ ] = another dose, or the depositor's remark. Calls follow the shape of the dose curve; as a rule, active = well fitted curve in the direction sought with a large enough effect; inconclusive = small, poorly fitted or top-dose-only effect, or another doubt; inactive = no such curve, though single readings can be large; an effect the other way counts as inactive or inconclusive. Potency is read from the fitted curve at half-maximal effect.
SMILES,Gal4-VP16 FLuc,RORg inh,MCF10A rerep,KB-3-1 cytotox,SW480 rereplic,KB-V1 MDR tox
Cc1ccc(-c2cc(C(F)(F)F)c(C#N)c(SCC(=O)O)n2)cc1,-5%,17%,11%,i,27%,i
CCC(C)NC(=O)C1CCC(CNS(=O)(=O)c2ccc(Cl)cc2)CC1 (stereo not given),/,/,/,i,/,i
CCN(CC)CCn1c(=S)[nH]c2ccccc2c1=O,6%,-35%,1%,i,-9%,i
CS(=O)(=O)c1ccc(Cl)c(NC(=O)CCl)c1,-66%,14µM*,?,6.5µM*,?,21µM*
O=C(Nc1c(C(=O)c2ccccc2)oc2ccccc12)c1cc(=O)c2ccccc2o1,/,/,/,i,/,i
O=CN1Cc2[nH]c3ccccc3c2N(c2ccc(Cl)cc2)C1=O,1%,13%,?,i,2%,i
C#C[C@]1(O)CCC2C3CCC4=CC(=O)CCC4C3CC[C@@]21C (stereo not given in full),-5%,-30%,-6%,/,3%,/
CCCCC[C@H](C)N1C[C@H](COCc2ccccc2)Oc2cc(N3CC[C@H](N(C)C)C3)ccc2S1(=O)=O,/,/,/,?,/,21µM*
COc1ccc(S(=O)(=O)Nc2c(NC3CCCCC3)c3ccccc3oc2=O)cc1OC,2%,1%,-7%,i,-11%,i
CCCN1CCN(C(=O)C2CCN(S(=O)(=O)c3c(C)noc3/C=C/c3ccc(C)cc3)CC2)CC1,?,-93%,?,26µM*,16µM*,?
O=C(N/C(=C/c1ccc(Cl)cc1)c1nc2ccccc2[nH]1)c1ccco1,4%,-1%,?,i,-2%,12µM*
Cc1ccc(/C=N/Nc2ccc(F)cc2F)s1,6%,23%,7%,i,-14%,i
CN1c2ccccc2-c2nc3ccccc3n2C1c1ccncc1 (stereo not given),9%,-30%,24%,i,-2%[9.22 µM],i
O=C(C[C@H]1C/C=C\C[C@H](NC(=O)OCC2c3ccccc3-c3ccccc32)C(=O)OC[C@@H]2CCCN2C1=O)NCCO,/,/,3%,i,-20%[9.22 µM],i
CCCCN(C)C(=O)c1ccc2c(c1)NC(=O)C(CC(C)C)N2 (stereo not given),/,/,/,i,/,i
O=C(c1cccs1)c1coc2ccc(O)c(CN3CCOCC3)c12,3%,?,5%,i,7%,2.9µM*
CN(C(=O)c1cc2c(=O)oc3ccccc3c2s1)c1ccc(F)cc1,/,/,/,i,/,i
Oc1ccc(/C=N/Nc2nccnc2Cl)c(O)c1,16µM*,?,4%,i,6%,?
CCCn1nnnc1NC(=O)c1cc(Cl)ccc1Cl,2.2µM*,1.6µM*,?,i,-6%,i
CC(C)c1nc2ccccn2c1NC1CCCCC1,?,5µM*,26%,i,0%,i
O=[N+]([O-])c1ccc(C=NNc2ccccc2)cc1,/,/,?,i,14%,i
O=S(=O)(c1ccc(N2CCCC2)cc1)C(F)(F)F,5.6µM*,?,2%,i,-4%,i
CCCCCCC(O)(c1ccccc1)C(CN1CCOCC1)c1ccccc1 (stereo not given),-23%,37%,?,?,3%,?
CN(Cc1ccccc1)C(C(=O)NC1CCCCC1)c1ccc(Cl)cc1 (stereo not given),/,/,/,i,/,i
C(=C\c1nccc2ccccc12)/c1ccc(N2CCOCC2)cc1,/,/,/,i,/,?
SMILES,Gal4-VP16 FLuc,RORg inh,MCF10A rerep,KB-3-1 cytotox,SW480 rereplic,KB-V1 MDR tox
CC(=O)N/N=C/c1ccc([N+](=O)[O-])o1,3.5µM*,?,?,/,10%,/
CCCCn1c(=O)[nH]c(=O)c2c1nc(Cn1ncc(Cl)c(Cl)c1=O)n2CCC,7.9µM*,16µM*,?,2.9µM*,?,i
CCN(CC)S(=O)(=O)c1cccc(C(=O)N/N=C/c2ccccn2)c1,?,8.9µM*,7%,i,-3%,i
COc1ccccc1OCCSc1nc2ccccc2c(=O)[nH]1,13%,26%,21µM*,i,0%,i
O=C(Cc1cc2ccccc2o1)NCc1ccc(F)cc1,16%,15%,12µM*,i,?,?
COc1ccc(NC(=O)c2nnn(Cc3cccc(F)c3)c2N)c(OC)c1,0%,-20%,?,6.5µM*,7%,i
CC(=O)Nc1ccc(N2CCN(C(=O)c3cccs3)CC2)cc1,1%,11%,2%,i,11%,i
CCOc1cc(/C=N/O)ccc1OCC(=O)Nc1cccc(C)c1,-7%,-2%,?,i,5%,13µM*
CC(C)CNC(=O)c1ccccc1NC(=O)CCSc1ccccc1,14%,32%,?,i,1%,21µM*
O=C(CN1C(=O)c2cccc3cccc1c23)Nc1cccc(F)c1,/,/,/,i,/,i
O=C(NCc1ccccc1)c1ccc(C(=O)N(C2CCCCC2)C2CCCCC2)cc1,-9%,-1%,-2%,?,8%,23µM*
C#C[C@]1(O)CC[C@@H]2[C@H]3CCC4=CCCC[C@@H]4[C@@H]3CC[C@@]21C,-11%[17 µM],1%[2.98 µM],10µM*,/,2%[20.6 µM],/
OC(COc1ccc(CNCCc2ccccc2F)cc1)CN1CCCCC1 (stereo not given),3%,28%,18µM*,i,?,i
O=C(O)C(CCc1ccccc1)(Cc1ccccc1)C(=O)O,/,/,7%,i,-10%,i
CCOC(=O)c1cc(-c2ccccc2)n(CCC(=O)Nc2ccc(OC)c(Cl)c2)c1C,/,/,/,i,/,i
C=CCn1c(SCC(=O)c2[nH]c(C)c(C(=O)OCC)c2C)nc2scc(-c3ccc(OC)cc3)c2c1=O,-2%,-12%,?,4.6µM*,?,?
O=C(c1cccc(Cl)c1)N1c2ncnn2C2(CCCCC2)[C@@H]2CCCC[C@@H]21,/,/,/,i,/,i
Cc1cc(/C=N/Nc2nc(N3CCOCC3)nc(N3CCOCC3)n2)c(C)n1-c1ccccc1,-21%,-12%,14%,i,0%,i
O=C(NC(=S)NCc1ccccc1)c1cccc([N+](=O)[O-])c1,5.6µM*,6.3µM*,22%,i,-13%,i

# Compound activity: PubChem, National Center for Advancing Translational Sciences (NCATS)
